The text below walks through data of the supplement of paper PMC6555819.

This test has as its system VDR:RXRa (NR concentration 270 nM, RXRa partner concentration 90 nM). As to the kind of experiment: PBM binding z-score (relative to random genomic background probes); higher = stronger binding; sequences stand for … in GC…GCGATTGACAGCGTAGAATGAAGG
How it is done: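 Protein-binding microarray (Agilent 4x180K custom design, double-stranded 60-nt probes: 5' GC cap, 34-nt variable region, 24-nt constant primer region; full probe sequence given). Purified or IVT nuclear receptor:RXRα heterodimers (3:1 NR:RXRα, mostly 270:90 nM) or homodimers were incubated for 1 h in PBS with 2% milk and no ligand, then detected with Alexa488 antibodies. Fluorescence from o1-orientation probes (~5 replicates averaged) was converted to z-scores against 500 random hg19 background probes. Variable regions are seed direct-repeat (DR0–DR5) sites, all their single-nucleotide variants and half-site ablations.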
TCTAGTTGGTCAAGGGTCACACACTCGAAATGCG had a PBM binding z-score of 4.32. The result for AGAATAAGGTTATACGTAGATCAGGGAAGAAAGT reads 1.04; that for CCTTACGGGTCATTCCAGGTTATAGCATCGGAGT, 4.87; that for AATATTAGTTGACTTAGGGCAACCGATACGACGC, 0.46.

In the case of GCAGACAGGTGAAACGCAGGTAACTCAGGGTGGC, the PBM binding z-score is -0.544. CGAACGAGGGCATGAGTTGGTAGCAAATGCCGAT: the PBM binding z-score stood at 0.602. For the sequence TCTTGTAGATCTATAGAGGTTAAGAAAGTGCGCT, the PBM binding z-score turned out to be 1.65.

As to CAAACTATGTCACAGAGGTCAAAGTCCGTGCGTA, the PBM binding z-score was determined as 6.63. The sequence ACAGACAGGTGAGTGAAGGTAAATCAGCTGGACG had a PBM binding z-score of -0.406. Take TCGGGTAGGTTAGGGGCATTCAGAATGGCGTCGA: the PBM binding z-score was 1.57.

CGAAAGAGGGCATGAGTTGATAGCAAATGCCGAT: the PBM binding z-score amounted to 1.22. Sequence CAAACTAGGTCAATGGTCAAAGTCGAGCCAACCA displayed a PBM binding z-score of 1.67. Sequence AGTCATAGTTCAGGACGAGGTAACGTAAAGCACG displayed a PBM binding z-score of 0.92. The result for TAGCCTAGGTCATTGGGCCAGTATGGTACGCATC reads 2; that for TTACCAAGGTGCAGGTCGTTGATCCCTCTGTAGA, 0.558; that for GATACAGGGGCAGCTAGAGGCCAGAGTATGGAAA, -0.219. The result for CCTGCTGGGCCAAAGGTCATTGATTCCAATGCTC reads 4.43; that for TCATATAGGTAAATAGGTGAAAGTCCGTAAGTTA, 1.25; that for CCTCGGAGGACAACAGGAGGTCAGAGCTGCCAGA, 2. Take GCTGCTAGGTCAACTGTTGGTCAGCTAAAGCTCG: the PBM binding z-score was determined as 1.39. The result for GCTGCTAGGTCAATTGATGGTCAGCTAAAGCTCG reads 0.815. The sequence CGTCCAAGGTCAAAGAGGTCAGTGAATGCCGAGT registered a PBM binding z-score of 7.77. With TTACCAGGGTGAGCTGAGGTCGTTGATCCAACTC, the PBM binding z-score was 4.58.

In the case of ACTATTAGATGACTTAGGGCAACCGATACGACGC, the PBM binding z-score is 0.293.

The sequence CCTAATGGGCCAAGGTCATTGATCAGTCAAAGCA showed a PBM binding z-score of 3.37.

For the sequence CGAACTAGGTCATCCTGGACAGTGAATACATTGA, the PBM binding z-score turned out to be 2.56. As for AGAACGAGGGCAGTGAGTTGATAGCACGGGTGGC, the PBM binding z-score turned out to be 3.91. Turning to ATCTGTAGGTAACAAGTTCAGTGAAAGAGAGGAC, the PBM binding z-score is 2. CTCGAAAGGTCGTGCTCTGGTGAGTATACCAAAC displayed a PBM binding z-score of 3.19. In the case of GCTAGTAGTTGAAAGGGCAACCGAATGATTCTCG, the PBM binding z-score was determined as 0.183. CGTCCAAGGTCAAACGTCAGTGAAGAGATGACGG yielded a PBM binding z-score of 4.37.

Consider CCTCCTAGGTCATGGTCAGCTAATCTACAGTATG, for which the PBM binding z-score was determined as 1.93. For ATATGTAGGTTAAGGGTCATTTAGGTTGGTTCGC, the PBM binding z-score was found to be 5.38. With CGAACTAGGTTATCCAGGACAGTGAATACATTGA, the PBM binding z-score is 1.57. As for CCTCGCAGGACAACAGGAGGTCAGAGCTGCCAGA, the PBM binding z-score was 1.42.

The sequence GCTAGTTAGTCAGTAAAAGGTCACACACCGGTCG showed a PBM binding z-score of 3.78. As to TAGCCTAGGTCATGGGTCAGTATACCACGCGAAC, the PBM binding z-score was 3.31.

Consider GCTAGTTGGTCAGTAAACGGTCACACACCGGTCG, for which the PBM binding z-score was -0.0437.

For CGTCCAAGGTCAATGCTAGGTCAGTCAAAGCATT, the PBM binding z-score stood at 5.1.

Regarding TCTCAGAGGACACGAAAGGTCAGAGCTCGACATC, the PBM binding z-score stood at 3.62.
